Test [1] is described as follows: qHTS Screen of the MIPE 4.0 Collection Against Ewings Sarcoma (TC32) (AID 1259256). Also: nearly all actives have a fitted effect of over 45% in size. In outline:
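Viability screen: 48 h incubation at 37C, 95% humidity, 5% CO2 with serially titrated compound, followed by CellTiter-Glo readout.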

The nature of test [2]: P-glycoprotein substrates identified in KB-8-5-11 adenocarcinoma cell line, qHTS therapeutic library screen (AID 1346987). Also: nearly all actives have a fitted effect of over 65% in size. In outline:
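Human cervical adenocarcinoma KB-8-5-11 cells, selected in colchicine to over-express P-gp and assayed without it, were exposed for 72 h to titrated compounds. An ATP-based luminescent viability signal gave AC50.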
(Quantitative high-throughput screening tests each substance at several concentrations.)

A short description of test [3]: NS1 protein of Zika virus - qHTS assay to identify small molecule inhibitors in human HEK 293 cells (AID 1347053). Also: nearly all actives have a fitted effect of over 55% in size. The essentials: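 Read-out is a two-antibody TR-FRET for ZIKV NS1, normalized between uninfected cells and infected cells. Compound added 1 h before MR766 infection at MOI 0.5; human HEK 293 cells incubated 24 h, 37 C.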
Test [4] is described as follows: qHTS of pediatric cancer cell lines to identify multiple opportunities for drug repurposing: Primary screen for TC32 cells (AID 1347089). Also: nearly all actives have a fitted effect of over 60% in size. In outline: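 Measured quantity: luminescence from CellTiter-Glo, reflecting metabolically active TC32 cells following 48 h of compound. Curves came straight from multi-point titrations, with 8 or 11 points in primary and 11 in confirmatory screening.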

Test [5] can be described thus: qHTS of pediatric cancer cell lines to identify multiple opportunities for drug repurposing: Primary screen for DAOY cells (AID 1347090). Also: nearly all actives have a fitted effect of over 55% in size. The essentials:
(§1)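 Viability measured as metabolically active cells via CellTiter-Glo luminescence following 48 hours of compound exposure, 11-point dilutions in confirmatory testing. 500-1,000 cells/well plated 5 hours before dosing; controls were DMSO and 2.3 µM bortezomib.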

Test [6] can be described thus: qHTS of pediatric cancer cell lines to identify multiple opportunities for drug repurposing: Primary screen for SJ-GBM2 cells (AID 1347091). The essentials:
as §1

A short description of test [7]: qHTS of pediatric cancer cell lines to identify multiple opportunities for drug repurposing: Primary screen for A673 cells (AID 1347092). Also: nearly all actives have a fitted effect of over 45% in size. The essentials:
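Cells are plated, rested 5 h, dosed by pintool, incubated 48 h, then lysed with CellTiter-Glo and read by luminescence. DMSO is the neutral control; bortezomib at 2.3 uM final is the positive control.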

Test [8] can be described thus: qHTS of pediatric cancer cell lines to identify multiple opportunities for drug repurposing: Primary screen for SK-N-MC cells (AID 1347093). The essentials:
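Metabolically active cells were quantified by ATP-dependent luminescence (CellTiter-Glo, 15 min at room temperature) following 48 h treatment. Cells had been plated at 500-1,000 per well and settled for 5 h beforehand.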

A short description of test [9]: qHTS of pediatric cancer cell lines to identify multiple opportunities for drug repurposing: Primary screen for BT-37 cells (AID 1347094). In outline:
(§2)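 Phenotypic viability qHTS, 48 h compound exposure, CellTiter-Glo luminescence read-out; multi-concentration dosing so that potency and efficacy derive directly from the primary screen's curves.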

Test [10] is described as follows: qHTS of pediatric cancer cell lines to identify multiple opportunities for drug repurposing: Primary screen for NB-EBc1 cells (AID 1347095). The essentials:
as §2

A short description of test [11]: qHTS of pediatric cancer cell lines to identify multiple opportunities for drug repurposing: Primary screen for U-2 OS cells (AID 1347096). Also: nearly all actives have a fitted effect of over 50% in size. The essentials:
(§3)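 Viability after 48 h compound treatment at 37C, 500-1,000 cells/well, read as ATP luminescence with CellTiter-Glo. Primary screens used 11-point (MIPE, 0.78 nM-46 µM) or 8-point (NPC, 0.59 nM-46 µM) final concentrations; follow-up screens used 11-point dilutions.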

Test [12] is described as follows: qHTS of pediatric cancer cell lines to identify multiple opportunities for drug repurposing: Primary screen for Saos-2 cells (AID 1347097). Also: nearly all actives have a fitted effect of over 40% in size. In outline:
as §2

Test [13] in a line: qHTS of pediatric cancer cell lines to identify multiple opportunities for drug repurposing: Primary screen for SK-N-SH cells (AID 1347098). Also: nearly all actives have a fitted effect of over 65% in size. In outline:
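Cells (500-1,000/well) rested 5 h, then received compounds for 48 h; metabolically active cells were measured by CellTiter-Glo luminescence. Final concentrations spanned up to 46 µM (MIPE, 11-point) or 0.59 nM-46 µM (NPC, 8-point) in primary screens, 11-point in follow-ups.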

Test [14] in a line: qHTS of pediatric cancer cell lines to identify multiple opportunities for drug repurposing: Primary screen for NB1643 cells (AID 1347099). Also: nearly all actives have a fitted effect of over 50% in size. The essentials:
as §2

Test [15] in a line: qHTS of pediatric cancer cell lines to identify multiple opportunities for drug repurposing: Primary screen for LAN-5 cells (AID 1347100). In outline: as §3
Test [16] can be described thus: P-glycoprotein substrates identified in KB-3-1 adenocarcinoma cell line, qHTS therapeutic library screen (AID 1346986). Also: nearly all actives have a fitted effect of over 60% in size.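 Also: potency is for cytotoxicity meaning loss of cell viability.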 In outline:
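Viability by CellTiter-Glo after 72 h compound exposure at 37 degree C, 5% CO2. Cytotoxic call: curve class -1.1 to -2.4, maximum response >50%, AC50 < 10 uM, compared across KB-3-1 and P-gp-overexpressing KB-8-5-11.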

“And” between values parts separate entries of the source, which are not always exact repeats. Equal entries are not always repeated. Records with an inconclusive call do not appear. The source made the active and inactive calls. Calls follow the shape of the dose curve; as a rule, active = well fitted curve in the direction sought with a large enough effect; inconclusive = small, poorly fitted or top-dose-only effect, or another doubt; inactive = no such curve, though single readings can be large; an effect the other way counts as inactive or inconclusive.
Potency is read from the fitted curve at half-maximal effect.

Regarding `CC(=O)NCC(=O)N1[C@H]2CC[C@H]1c1cc(Nc3ncc(C(F)(F)F)c(NC4CCC4)n3)ccc12`, the Potency in [1] is 0.209 µM (active); in test [2], 3.72 µM (active); in test [3] it was 13.2 µM (active); in [4], 0.131 µM (active); in test [5], 18.7 µM (active); in test [6] it was 0.0833 µM (active). Further, the Potency in test [7] is 3.72 µM (active); in test [8], 0.118 µM (active); in test [9] it was 24.3 µM (active); in test [10] it was 0.0662 µM (active); in test [12] it was 0.743 µM (active); in test [13], 1.08 µM (active). For the same compound, the Potency in test [14] was 1.18 µM (active); in test [15] it was 0.0332 µM (active). Besides, the Potency entry in [11] was “inactive”.

On to `CCCCCCCCCCCCc1ccc(S(=O)(=O)Nc2nncs2)cc1`, for which the Potency entry in test [1], in test [16], in test [2], in test [3], in test [5] and in test [7] was “inactive” throughout. Moreover, the Potency entry in [9], in test [11], in test [14] and in test [15] was “inactive” in each case. Moreover, the Potency in test [12] was 18.7 µM (active).

Take `NC(=O)Nc1sc(-c2ccc(F)cc2)cc1C(N)=O`: the Potency is 1.48 µM (active) in test [1]; 8.33 µM (active) in [2]; 3.7 µM (active) in test [4]; 0.469 µM (active) in test [5]; 0.372 µM (active) in [6]; 0.59 µM (active) in test [7]. Also, the Potency in test [8] was 0.059 µM (active); in test [9], 0.685 µM (active); in test [10], 0.469 µM (active); in [11], 4.69 µM (active); in [12] it was 2.35 µM (active); in [13], 5.41 µM (active). In addition, the Potency was 4.69 µM (active) in test [14] and 1.18 µM (active) in [15]. The Potency result in test [3] was “inactive”.

Consider `Nc1nc(=O)n([C@H]2CSC(CO)O2)cc1F` (stereo partly drawn), for which the Potency entry in test [1], in [2], in test [3], in test [4], in test [5] and in test [6] was “inactive” in each case. For the same compound, the Potency entry in test [7], in test [8], in test [9], in test [10], in test [11] and in test [12] was “inactive” each time. For the same compound, the Potency entry in [13], in test [14] and in test [15] was “inactive” each time.

As to `COc1cc(C)c(C=CC(C)=CC=CC(C)=CC(=O)O)c(C)c1C`, the Potency result in [1], in [16], in test [2], in test [3], in [6] and in [7] was “inactive” in each case. Further, the Potency result in test [10], in test [11], in test [12], in test [13] and in test [14] was “inactive” throughout. In addition, the Potency in test [8] is 18.7 µM (active).

For the compound `C=CC(=O)N1CCc2ccc(-n3c(=O)ccc4cnc5ccc(-c6cnn(C)c6)cc5c43)cc21`, the Potency in test [1] was 3.32 µM (active); in test [16], 3.99 µM (active); in test [3], 2.96 µM (active); in test [4] it was 9.3 µM (active); in [5], 5.9 µM (active); in test [6], 5.9 µM (active). Besides, the Potency was 5.9 µM (active) in test [7]; 1.48 µM (active) in test [8]; 6.11 µM (active) in test [9]; 3.72 µM (active) in test [10]; 2.96 µM (active) in [12]; 8.57 µM (active) in test [13]. Moreover, the Potency in [14] and in [15] was 2.35 µM (active) each time.

`C[C@H](CCC(=O)O)[C@H]1CC[C@H]2[C@@H]3[C@H](O)C[C@@H]4C[C@H](O)CC[C@]4(C)[C@@H]3CC[C@]12C`: the Potency entry in test [1], in [2], in test [3], in test [4], in [5] and in test [6] was “inactive” each time. Also, the Potency entry in test [7], in test [8], in [9], in [10], in [11] and in test [12] was “inactive” throughout. Moreover, the Potency result in [13] and in test [15] was “inactive” in each case.

As to `CCc1cc(C(C)=NOCc2ccc(C3CCCCC3)c(C(F)(F)F)c2)ccc1CN1CC(C(=O)O)C1`, the Potency entry in [1], in test [16], in test [2], in test [3] and in [11] was “inactive” throughout. Besides, the Potency was 0.59 µM (active) in [5]; 1.48 µM (active) in [7]; 0.0372 µM (active) in test [8]; 20.9 µM (active) in test [10]; 2.64 µM (active) in test [14].

As to `O=C(NNC(=O)c1ccc(CNS(=O)(=O)c2ccc(F)c(Cl)c2)cc1)c1ccccc1`, the Potency entry in test [1], in [2], in test [3], in [4], in test [5] and in [6] was “inactive” each time. Besides, the Potency entry in [7], in [8], in test [9], in test [10], in test [11] and in test [12] was “inactive” throughout. In addition, the Potency result in test [13] and in test [15] was “inactive” each time.

Consider `Cc1cnc(Nc2ccc(CN3CCOCC3)cc2)nc1Nc1cccc(S(=O)(=O)NC(C)(C)C)c1`, for which the Potency in [1] is 3.32 µM (active); in test [2], 3.32 µM (active) and 1.84 µM (active); in [3], 33.2 µM (active); in test [4] it was 9.3 µM (active); in [5] it was 4.69 µM (active); in [6] it was 2.96 µM (active). The Potency in test [7] was 2.96 µM (active); in [8], 0.833 µM (active); in test [9], 17.2 µM (active); in test [10] it was 2.64 µM (active); in test [11], 7.43 µM (active); in test [12], 3.72 µM (active). The Potency in [13] was 3.04 µM (active); in test [14], 3.72 µM (active); in test [15], 1.32 µM (active).

As to `Nc1ccn(C2CO[C@H](CO)O2)c(=O)n1` (stereo partly drawn), the Potency result in test [1], in test [2], in test [3], in [4], in [5] and in test [6] was “inactive” each time. Further, the Potency entry in [7], in [8], in [9], in test [10], in [11] and in [12] was “inactive” each time. Moreover, the Potency entry in [14] and in [15] was “inactive” in each case.

Take `COc1cc(C)c(Sc2cnc(NC(=O)c3ccc(CNC(C)C(C)(C)C)cc3)s2)cc1C(=O)N1CCN(C(C)=O)CC1` (stereo not drawn): the Potency is 2.96 µM (active) in test [1]; 20.8 µM (active) in [4]; 4.69 µM (active) in test [6]; 2.35 µM (active) in [7]; 2.09 µM (active) in test [8]; 7.69 µM (active) in test [9]. The Potency was 0.743 µM (active) in [10], 4.82 µM (active) in [13], 3.72 µM (active) in [14] and 1.66 µM (active) in test [15]. Also, the Potency entry in test [16], in test [2], in [11] and in [12] was “inactive” throughout.

Regarding `COc1cc(OC)cc(-c2ccc3ncc4ccc(=O)n(-c5ccc(N6CCNCC6)c(C(F)(F)F)c5)c4c3c2)c1`, the Potency in [1] was 3.32 µM (active); in [2], 7.43 µM (active); in [3], 11.8 µM (active); in test [4], 18.6 µM (active); in test [5], 2.96 µM (active); in test [6], 4.18 µM (active). Moreover, the Potency in [7] is 0.935 µM (active); in test [8], 1.32 µM (active); in [9] it was 15.3 µM (active); in test [10], 3.72 µM (active); in test [11], 14.8 µM (active); in test [12] it was 13.2 µM (active). The Potency in [13] is 7.64 µM (active); in test [14] it was 11.8 µM (active); in test [15], 2.64 µM (active).

For the origin of these results see PubChem BioAssay (NCATS).
